# Test results taken from PubChem BioAssay (NCATS).
# Records with an inconclusive call do not appear. Activity calls are given as the source filed them. Calls come from the whole dose curve; as a rule, active = well fitted inhibition curve with a large enough effect; inconclusive = small, poorly fitted or top-dose-only effect; inactive = no such curve, though single readings can be large or run the other way.
# Tested on: Zika virus NS2B-NS3 protease (linked construct)
# Test: Primary screen NINDS Rhodamine qHTS for Zika virus inhibitors (AID 1347160); note: nearly all actives have a fitted effect of over 55% in size
# Details: purified NS2B-NS3 protease, Rhodamine110 substrate fluorescence; series mostly up to 57.1 µM; activity change, negative = inhibition: at the top concentration
# Procedure, shortened: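 Single-chain NS2B-NS3 protease, 25 nM, pH 8.0; compounds preincubated 15 min. Activity: Rhodamine110 release from 1.5 microM substrate over 15 min, room temperature, data fitted to 4-parameter Hill.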
# % is set by controls: 0 for no effect and ±100 for the full control effect; potency is the fitted concentration of half-maximal effect.
SMILES,"activity change, negative = inhibition",outcome,Potency
c1ccc2c(Oc3nc(Nc4ccc(N5CCOCC5)cc4)c4ncn(C5CCCCC5)c4n3)cccc2c1,69.4% (inactive),,
c1cncc(CN2CCC(n3ncc4c(N5CCOCC5)nc(-c5ccc6[nH]ccc6c5)nc43)CC2)c1,40.1% (inactive),,
O=C(Nc1ccc(Oc2ccnc3[nH]ccc23)c(F)c1)c1cccn(-c2ccc(F)cc2)c1=O,,inactive,
CCc1nc(-c2cccc(C)c2)c(-c2ccnc(NC(=O)c3ccccc3)c2)s1,31.8% (inactive),,
Cc1cncc2cccc(S(=O)(=O)N3CCCN(C(=O)CN)C[C@@H]3C)c12,19.1% (inactive),,
FC(F)(F)c1ccc(Nc2nc3ccc(Oc4ccnc(-c5ncc(C(F)(F)F)[nH]5)c4)cc3[nH]2)cc1,-18.2% (inactive),,
C=C(C)[C@@H]1CC[C@]2(C(=O)O)CC[C@]3(C)[C@H](CC[C@@H]4[C@@]5(C)CC[C@H](O)C(C)(C)[C@@H]5CC[C@]43C)[C@@H]12,,,6.21 µM (active)
CC(O)(C#Cc1ccc2c(c1)N(c1nc(N)ncc1Cl)CC2)c1nccs1 (centres undefined),27.5% (inactive),,
CCC[C@H]1C[C@H](C(=O)N[C@@H]([C@@H]2O[C@@H](SC)[C@@H](O)[C@@H](O)[C@@H]2O)[C@H](C)Cl)N(C)C1,,inactive,
CCOc1cc2c(c(F)c1OCC)C(=N)N(CC(=O)c1cc(N3CCOCC3)c(OC)c(C(C)(C)C)c1)C2,121% (inactive),,
C[C@H](O)[C@@H]1C(=O)N2C(C(=O)O)=C(S[C@@H]3CN[C@H](CNS(N)(=O)=O)C3)[C@@H](C)[C@@H]12,4.55% (inactive),,
C[C@@H](Cc1cc2c(c(C(N)=O)c1)N(CCCO)CC2)NCCOc1ccccc1OCC(F)(F)F,33.6% (inactive),,
Cn1cc(-c2ccc3ncc(Cc4ccc5ncccc5c4)n3n2)cn1,-25.8% (inactive),,
CN1CCc2c(c3ccccc3n2Cc2ccc(C(=O)NO)cc2)C1,,inactive,
